Assay results published in the supplement of paper PMC9694430.
Where a name gives a salt, the structure may show the parent alone.

Experiments:
Assay in all cases: thermal shift delta Tm vs DMSO control; higher = stronger stabilization (binding)
Details in all cases: 12.5 µM; protein concentration 2 µM
[1] = system: LOC_OS04G57630-cb004
Procedure, shortened: (§1)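 The melting temperature shift given here is a triplicate mean, measured against protein that received only DMSO. Melting temperatures came from Boltzmann fits of differential scanning fluorimetry data on E. coli-expressed, purified rice kinase domain constructs. Each 19.5 μl well contained 2 μM kinase, 100 mM potassium phosphate pH 7.5, 150 mM NaCl, 10% glycerol, 5 × SYPRO Orange and compound in DMSO. Plates were scanned from 25°C to 95°C at 0.05°C/s.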

[2] = system: LOC_OS05G07850-cb002
Procedure, shortened: as §1

[3] = system: LOC_OS05G16824-cb004
Procedure, shortened: as §1

[4] = system: LOC_OS05G28520-cb001
Procedure, shortened: as §1

[5] = system: LOC_OS05G30820-cb001
Procedure, shortened: as §1

[6] = system: LOC_OS05G43570-cb004
Procedure, shortened: as §1

[7] = system: LOC_OS06G16330-cb003
Procedure, shortened: as §1

[8] = system: T1, LOC_OS06G22820-cb001
T1 sequence (whole entry): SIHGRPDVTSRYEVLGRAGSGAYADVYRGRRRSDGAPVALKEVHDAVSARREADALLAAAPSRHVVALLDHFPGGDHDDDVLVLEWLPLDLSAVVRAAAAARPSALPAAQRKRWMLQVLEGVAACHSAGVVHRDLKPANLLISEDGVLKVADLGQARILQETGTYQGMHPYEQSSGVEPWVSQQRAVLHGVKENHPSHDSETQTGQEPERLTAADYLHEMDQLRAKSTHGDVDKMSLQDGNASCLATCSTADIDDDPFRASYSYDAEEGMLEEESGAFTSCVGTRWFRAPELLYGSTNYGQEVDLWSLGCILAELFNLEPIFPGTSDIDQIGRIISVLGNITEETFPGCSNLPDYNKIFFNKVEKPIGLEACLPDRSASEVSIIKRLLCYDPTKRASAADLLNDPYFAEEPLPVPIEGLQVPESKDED
Procedure, shortened: as §1

[9] = system: LOC_OS07G06570-cb004
Procedure, shortened: as §1

[10] = system: LOC_OS07G07230-cb001
Procedure, shortened: as §1

LOC_OS06G16330-cb003, sequence (as listed by the source): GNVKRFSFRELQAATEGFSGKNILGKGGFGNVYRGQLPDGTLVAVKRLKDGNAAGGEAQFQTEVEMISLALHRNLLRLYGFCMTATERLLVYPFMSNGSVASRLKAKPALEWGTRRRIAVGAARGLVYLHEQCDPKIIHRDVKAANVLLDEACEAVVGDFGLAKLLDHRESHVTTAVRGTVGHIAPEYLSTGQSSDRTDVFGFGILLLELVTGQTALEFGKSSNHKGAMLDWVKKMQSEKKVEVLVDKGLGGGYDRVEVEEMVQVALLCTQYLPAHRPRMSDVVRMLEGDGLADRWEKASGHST

Structure (SMILES) | thermal shift delta Tm [1] [°C] | thermal shift delta Tm [2] [°C] | thermal shift delta Tm [3] [°C] | thermal shift delta Tm [4] [°C] | thermal shift delta Tm [5] [°C] | thermal shift delta Tm [6] [°C] | thermal shift delta Tm [7] [°C] | thermal shift delta Tm [8] [°C] | thermal shift delta Tm [9] [°C] | thermal shift delta Tm [10] [°C]
N#Cc1ccc2[nH]c(O)c(-c3ccc(CN4CCOCC4)cn3)c2c1 | 0.29 | 2.86 | 1.38 | 0.81 | 0.35 | 0.3 | -0.35 | 0.74 | 1.19 | 0.07
O=c1cc(N2CCOCC2)oc2c(-c3cccc4c3sc3ccccc34)cccc12 | -0.76 | 0.31 | -2.7 | 0.25 | 0.1 | -0.66 | -1.48 | 0.17 | 0.25 | -0.42
Nc1ncc(-c2ccnc(Nc3ccncc3)n2)c(CC2CC2)n1 | 0.81 | 7.15 | 0.92 | 0.45 | 0.44 | 0.4 | 3.58 | 0.78 | 1.03 | -0.19
O=c1cc(N2CCOCC2)oc2c1ccc1ccccc12 | 0.45 | 0.96 | 1.86 | 0.42 | 0.43 | 0.67 | -3.55 | 0.23 | 0.63 | 0.36
CN1CC[C@H](c2c(O)cc(O)c3c(=O)cc(-c4ccccc4Cl)oc23)[C@H](O)C1 [Flavopiridol HCl] | 0.77 | 4.9 | 0.91 | 0.55 | 0.9 | 0.71 | 3.57 | 1.71 | 0.71 | 0.03
CC(C)(O)CC(=O)NCCn1ccc2ncnc(Nc3ccc(Oc4cccc(C(F)(F)F)c4)c(Cl)c3)c21 | 1.06 | 0.82 | 2.1 | -0.31 | 0.35 | 1.03 | 0.72 | 1.33 | 0.78 | -1.32
CCc1nc(-c2cccc(C)c2)c(-c2ccnc(NC(=O)c3ccccc3)c2)s1 | 0.17 | 4.1 | -0.96 | 0.55 | 0.63 | -0.08 | 0.66 | 0.77 | 1.16 | -0.21
c1nc2c(NC3CCCCC3)nc(Nc3ccc(N4CCOCC4)cc3)nc2[nH]1 [Reversine] | 3.78 | 12 | 11.7 | 0.53 | 4.07 | 1.11 | 8.57 | 0.3 | 1.48 | 1.02
COc1ccc(F)c(F)c1C(=O)c1cnc(NC2CCN(S(C)(=O)=O)CC2)nc1N | 0.37 | 3.17 | -1.46 | 0.04 | 0.47 | 0.11 | 1.56 | 0.23 | 0.61 | 0.3
CCn1nc(C2CCN(C(=O)CCO)CC2)nc1-c1cnc(N)c(-c2nnc(C(C)(C)C)o2)n1 | 0.47 | 8.76 | 1.95 | 0.66 | 0.58 | 0.43 | 5.59 | 0.93 | 0.86 | 0.4
Cc1ccc(Nc2nccc(N(C)c3ccc4c(C)n(C)nc4c3)n2)cc1S(N)(=O)=O [Pazopanib] | 1.64 | 7.82 | 3.43 | 0.62 | 0.59 | -0.2 | 4.07 | 0.36 | 1.66 | 0.5
Nc1ncnc2c1c(-c1cnc3[nH]ccc3c1)nn2C1CCCC1 | 0.91 | 4.79 | 1.22 | 0.54 | 0.76 | 1.19 | 3.18 | 0.34 | 0.72 | 0.21
CC1(C)OCCn2c1nc1c(N3CCOCC3)nc(-c3cnc(N)nc3)nc12 | 0.29 | 1.01 | -0.61 | 0.5 | 0.57 | 0.76 | 2.07 | 0.14 | 1.2 | 0.43
O=C(Nc1ccc(OC(F)(F)F)cc1)c1sccc1NCc1ccnc2ccccc12 | 0.49 | 2.25 | -0.83 | 0.05 | 0.65 | 0.67 | 0.61 | 0.92 | 0.2 | -0.46
Cc1cc2c(F)c(Oc3ncnn4cc(OC[C@@H](C)OC(=O)[C@H](C)N)c(C)c34)ccc2[nH]1 | 0.17 | 2.83 | 1.32 | 0.65 | 0.41 | 0.24 | 0.16 | 0.5 | 0.52 | 0.42
Cc1ccc(NC(=O)Nc2cc(C(F)(F)F)ccc2F)cc1Nc1ccc2c(c1)NC(=O)/C2=C\c1ccc[nH]1 | 0.83 | 1.9 | 2.11 | 0.81 | 0.73 | 1.98 | 1.54 | 1.12 | -0.24 | 1.34
Cc1ncc(-c2ccnc(Nc3ccc(S(C)(=O)=O)cc3)n2)n1C(C)C | 1.43 | 11.2 | 6.1 | 0.35 | 1.14 | 0.74 | 5.53 | 1.02 | 0.69 | 0.17
C=CC(=O)Nc1cccc(Oc2nc(Nc3ccc(N4CCN(C)CC4)cc3)ncc2Cl)c1 | 1.97 | 11.6 | 8.96 | 4.43 | 1.14 | 0.72 | 5.65 | 0.76 | 0.79 | 1.03
S=C(NCc1ccc2c(c1)OCO2)N1CCN(c2ncnc3c2oc2ccccc23)CC1 [Amuvatinib (MP-470)] | 0.4 | 1.46 | -4.2 | 0.42 | 0.8 | 0.49 | 1.01 | 0.7 | 0.32 | 0.06
Cn1cc(-c2ccc3ncc(Cc4ccc5ncccc5c4)n3n2)cn1 | 1.12 | 5.01 | -1.27 | 0.45 | 0.48 | 0.16 | 2.64 | 0.5 | 0.78 | 0.13
COc1ccc(-c2cc3nccn3c(Nc3ncccc3C(N)=O)n2)cc1OC | 1.09 | 10.1 | -0.07 | 0.66 | 0.59 | 0.69 | 4.18 | 0.82 | 0.73 | 0.38

Structure (SMILES) | thermal shift delta Tm [1] [°C] | thermal shift delta Tm [2] [°C] | thermal shift delta Tm [3] [°C] | thermal shift delta Tm [4] [°C] | thermal shift delta Tm [5] [°C] | thermal shift delta Tm [6] [°C] | thermal shift delta Tm [7] [°C] | thermal shift delta Tm [8] [°C] | thermal shift delta Tm [9] [°C] | thermal shift delta Tm [10] [°C]
COc1cccc(-n2c(=O)[nH]c3cc(Cl)n(-c4ccc(-c5cccc(OC)c5O)cc4)c3c2=O)c1 | 0.32 | -0.83 | -0.73 | 0.37 | 0.41 | 0.59 | -0.14 | 0.65 | 1.02 | 0.5
Cn1cc(-c2ccc3nnc(Sc4ccc5ncccc5c4)n3n2)cn1 | 0.16 | 0.32 | -3.78 | 0.44 | 0.68 | 0.24 | 0.16 | 0.36 | 1.36 | 0.51
CC1=C(C(=O)Nc2ccc3[nH]ncc3c2)C(c2ccc(F)cc2)NC(=O)N1 (stereo not given) | 0.17 | 1.88 | -1.25 | 0.01 | 0 | 1.03 | 1.01 | 0.88 | 1.97 | 0.55
CCOc1cn(-c2ccc(F)cc2C)nc1C(=O)Nc1ccc(Oc2ccnc3cc(OC)c(OC)cc23)c(F)c1 | 2.05 | 11.1 | -0.65 | 0.31 | 0.28 | 0.24 | 3.99 | 0.19 | 0.82 | 0.19
O=S(=O)(NCCNC/C=C/c1ccc(Br)cc1)c1cccc2cnccc12 | -0.1 | 2.68 | -0.59 | -0.13 | 0.53 | 0.62 | 0.87 | 0.31 | 1.14 | 0.17
CC(C)n1nc(-c2cc3cc(O)ccc3[nH]2)c2c(N)ncnc21 [Torkinib (PP242)] | 0.41 | 5.09 | -3.24 | 0.21 | 0.67 | 0.33 | 1.93 | 0.42 | 0.62 | 0.14
Cc1cc([C@@H](C)Nc2ccccc2C(=O)O)c2nc(N3CCOCC3)cc(=O)n2c1 | 0.31 | -0.01 | -0.08 | 0.3 | 0.51 | 0.63 | -0.44 | 0.63 | 1.04 | -0.17
CCc1cc(Nc2nccc(-c3c(-c4ccc(OC)c(C(=O)Nc5c(F)cccc5F)c4)nc4ccccn34)n2)c(OC)cc1N1CCC(N2CCN(S(C)(=O)=O)CC2)CC1 | -0.18 | 0.07 | -0.08 | 1.11 | 0.41 | 0.31 | -0.08 | 0.94 | 0.75 | 0.69
Nc1cc(C(F)(F)F)c(-c2cc(N3CCOCC3)nc(N3CCOCC3)n2)cn1 [Buparlisib (BKM120, NVP-BKM120)] | 0.52 | 0.95 | -3.32 | 0.28 | 0.66 | 0.71 | 0.02 | 0.75 | 0.64 | -0.59
CCN(CC)CCNC(=O)c1c(C)[nH]c(/C=C2\C(=O)Nc3ccc(F)cc32)c1C [Sunitinib] | 4.01 | 8.4 | 12.1 | 2.16 | 0.86 | 0.55 | 8.31 | 0.22 | 0.72 | 0.24
COC(=O)Nc1ccc(-c2nc(N3CCOCC3)c3cnn(C4CCN(C(=O)OC)CC4)c3n2)cc1 | 0.06 | 0.49 | -0.54 | -0.26 | 0.57 | 0.65 | -0.2 | 0.4 | 0.99 | -0.41
O=C1Nc2ccc(I)cc2/C1=C/c1cc(Br)c(O)c(Br)c1 | -0.66 | 7.59 | -3.03 | 2.07 | 1.54 | 0.73 | 1.63 | 0.94 | 1.22 | 1.47
Cc1ccc(C(=O)Nc2ccc(CN3CCN(C)CC3)c(C(F)(F)F)c2)cc1C#Cc1cnc2[nH]ncc2c1 [GZD824 Dimesylate] | 6.01 | 13.9 | 2.52 | 0.74 | 2.1 | 1.6 | 5.01 | 0.3 | 0.65 | 1.45
O=C1NC(=O)/C(=C/c2ccc3c(c2)OC(F)(F)O3)S1 | 0.83 | 0.16 | -1.22 | 0.96 | 0.8 | 0.74 | 0.37 | 0.72 | 0.31 | 0.11
COc1cc2ncnc(Nc3cccc(Cl)c3F)c2cc1OC(=O)N1CCN(C)C[C@H]1C | 0.65 | 9.1 | -0.19 | 0.6 | 0.5 | 0.72 | 2.26 | 0.6 | 1.12 | 0.94
COC(=O)N[C@@H](C)CNc1nccc(-c2cn(C(C)C)nc2-c2cc(Cl)cc(NS(C)(=O)=O)c2F)n1 [Encorafenib (LGX818)] | -0.17 | 5.07 | -3.57 | 0.85 | 0.58 | 0.22 | 1.92 | 0.46 | 1.58 | 0.67
CC(C)c1cnn2c(NCc3ccccc3)cc(NCCCCCCN)nc12 | -0.33 | -0.23 | -2.84 | 0.27 | 0.42 | 0.43 | -0.05 | 0.96 | 1.35 | 0.18
COc1cc2c(Oc3ccc(NC(=O)C4(C(=O)Nc5ccc(F)cc5)CC4)cc3F)ccnc2cc1OCCCN1CCOCC1 | 6.98 | 13.9 | 5.71 | 16 | 0.55 | 0.27 | 9.02 | 0.8 | 0.2 | 0.3
O=C(O)c1ccc(Nc2ncc3c(n2)-c2ccc(Cl)cc2C(c2c(F)cccc2F)=NC3)cc1 | -0.29 | 4.66 | -1.88 | 0.62 | 0.22 | 0.24 | -0.12 | 0.97 | 0.4 | 0.33
N#CC1(c2ccc(NC(=O)c3cccnc3NCc3ccncc3)cc2)CCCC1 [Apatinib] | 0.34 | 0.8 | -5.15 | 0.2 | 0.66 | 0.51 | -0.32 | 0.38 | 1.2 | 0.05
O=C1NC(=O)/C(=C/c2ccc(-c3ccc(F)cc3O)o2)S1 | 1.54 | 6.53 | 3.79 | 1.52 | 1.01 | 2.03 | 3.28 | 2.41 | 1.83 | 0.13
